Out of some 13,000 compounds screened, about 3,200 (25%) showed an effect of 50% or more. The list shows a part of the results.
System: P. falciparum stage V gametocytes
Design: BacTiter-Glo ATP luminescence viability of purified stage V gametocytes in 384-well plates, per cent inhibition versus DMSO
Conditions: 48 h, 5 µM; inhibitor

SMILES	% Inhibition
Cc1nc(C)c(CC(=O)Nc2ccc(-c3cccc(-c4nc5ccc(C(F)(F)F)cc5[nH]4)c3)cc2)s1 [TCMDC-136996]	-50.06%
Cc1ccccc1C1CCN(C2CCC(NC(=O)c3ccc(-c4cc(C(F)(F)F)nn4C)s3)CC2)CC1 (centres unmarked) [TCMDC-134107]	-22.15%
COc1cc(Cc2cnc(N)nc2N)ccc1OCc1ccc(NC(C)=O)cc1 [TCMDC-138675]	89.66%
O=[N+]([O-])c1cccc(-c2ccc(C=NNc3cc(N4CCCC4)nc(N4CCCC4)n3)o2)c1 [TCMDC-124053]	34.95%
COCCNCc1ccc(-c2cccc(CN(C(=O)NCCc3ccccc3)C3CCN(Cc4ccccc4)CC3)c2)cc1 [TCMDC-140616]	102.8%
Cc1[nH]c(C)c(-c2ccc(-c3ccc4c(c3)OCO4)nc2)c(=O)c1Br [TCMDC-136161]	79.48%
Nc1ccnc(N2CCC(CCOc3ccnc4cc(Cl)ccc34)CC2)c1 [TCMDC-141365]	-42.39%
CS(=O)(=O)NCCCNCc1ccc(-c2ccc(-c3nc4cc(C(F)(F)F)ccc4[nH]3)s2)cc1.O=C(O)C(F)(F)F [TCMDC-133076]	-24.74%
N#CC(c1cccc(Cl)c1)c1ccc2c(C(F)(F)F)cc(C(F)(F)F)nc2n1 (centres unmarked) [TCMDC-125544]	14.86%
Nc1c(Cl)cc(C(O)CNCCCCCCOCCC=C2CCOCC2)cc1Cl (centres unmarked) [TCMDC-132097]	35.85%
COc1cc2nc(N3CCN(c4nc(N)c5cc(OC)c(OC)cc5n4)CC3)nc(N)c2cc1OC [TCMDC-123865]	116.7%
c1ccc2c(CNCCCN3CCN(CCCNCc4c5ccccc5cc5ccccc45)CC3)c3ccccc3cc2c1 [TCMDC-137909]	115.6%
CC(C)CC(=O)Nc1cc(=O)[nH]c2nc(-c3ccccc3)nn12 [TCMDC-125475]	3.79%
O=C(O)C(F)(F)F.c1ccc(CNCc2ccc(-c3ccc(-c4nc5ccccc5[nH]4)cc3)cc2)cc1 [TCMDC-132711]	-28.39%
COc1cc(Cc2cnc(N)nc2N)cc(OCCCCNS(=O)(=O)C(F)(F)F)c1OC [TCMDC-137348]	8.081%
CCNc1cc(C(=O)N[C@@H](Cc2ccccc2)[C@H](O)CNC2CCSCC2)cc(N2CCCC2=O)c1 [TCMDC-134686]	19.67%
N#Cc1ccc(-c2ccc(C(=O)NCCCCN3CCC(n4cnc5ccccc54)CC3)cc2)cc1 [TCMDC-138796]	-25.18%
